# According to PMC7862700, “An all-to-all approach to the identification of sequence-specific readers for epigenetic DNA modifications on cytosine”:
# Experiments:
# Experiment in all cases: DAPPL (digital affinity profiling via proximity ligation, sequencing); 10 mM Tris-HCl pH 7.5, 50 mM NaCl, 1 mM DTT, 4% glycerol, room temperature, 30 min; GST-TFs on glutathione beads, 16-mer random dsDNA library, 0.1% formaldehyde crosslink after washing; high values mean tight binding
# FLI1 = molecular target: T1, FLI1 (Homo sapiens, UniProt Q01543 1-452); settings: protein: recombinant; tags: N-terminal GST; dsDNA, one strand shown
# T1 sequence: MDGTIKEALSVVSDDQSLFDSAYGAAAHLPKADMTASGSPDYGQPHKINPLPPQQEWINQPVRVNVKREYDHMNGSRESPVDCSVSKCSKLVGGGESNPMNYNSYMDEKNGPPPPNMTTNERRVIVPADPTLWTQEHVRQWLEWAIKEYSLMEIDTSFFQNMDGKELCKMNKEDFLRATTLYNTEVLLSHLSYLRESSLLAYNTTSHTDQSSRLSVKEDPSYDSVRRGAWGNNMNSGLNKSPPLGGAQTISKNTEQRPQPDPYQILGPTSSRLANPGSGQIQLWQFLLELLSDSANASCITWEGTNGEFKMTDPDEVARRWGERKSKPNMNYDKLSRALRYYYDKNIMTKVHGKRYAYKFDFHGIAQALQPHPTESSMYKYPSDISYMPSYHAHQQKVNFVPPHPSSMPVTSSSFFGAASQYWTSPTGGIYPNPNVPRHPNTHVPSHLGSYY
# How it was run: (§1)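 Sequencing on an Illumina NextSeq500 followed washing, crosslinking with 0.1% formaldehyde, proximity ligation (BsaI/T4 ligase, 1 h, 37 °C) and PCR amplification of pools that had been incubated for 30 min at room temperature with 200 nmole of a random double-stranded 16-mer DNA library in Tris/NaCl/DTT/glycerol buffer. Each pool held DNA-barcoded human transcription factors, expressed in yeast as GST fusions and captured on glutathione beads, plus a tag-only sample. Binding signal is a hexamer's read frequency for a factor divided by its frequency in the tag-only sample.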
# ELK1 = molecular target: T2, ELK1 (Homo sapiens, UniProt P19419 1-428); settings: protein: recombinant; tags: N-terminal GST; dsDNA, one strand shown
# T2 sequence: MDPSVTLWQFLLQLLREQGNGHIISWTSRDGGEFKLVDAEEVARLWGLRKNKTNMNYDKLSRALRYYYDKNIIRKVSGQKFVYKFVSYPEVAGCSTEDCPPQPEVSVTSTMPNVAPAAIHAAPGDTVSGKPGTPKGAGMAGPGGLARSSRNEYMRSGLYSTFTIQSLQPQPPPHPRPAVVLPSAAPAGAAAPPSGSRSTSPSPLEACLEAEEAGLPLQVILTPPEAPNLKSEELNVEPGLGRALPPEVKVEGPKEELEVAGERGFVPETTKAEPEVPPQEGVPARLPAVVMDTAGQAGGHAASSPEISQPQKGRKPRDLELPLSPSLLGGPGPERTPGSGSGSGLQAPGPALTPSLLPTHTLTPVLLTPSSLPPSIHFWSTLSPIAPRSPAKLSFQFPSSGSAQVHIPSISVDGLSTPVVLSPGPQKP
# How it was run: as §1
# GABPA = molecular target: T3, GABPA (Homo sapiens, UniProt Q06546 1-454); settings: protein: recombinant; tags: N-terminal GST; dsDNA, one strand shown
# T3 sequence: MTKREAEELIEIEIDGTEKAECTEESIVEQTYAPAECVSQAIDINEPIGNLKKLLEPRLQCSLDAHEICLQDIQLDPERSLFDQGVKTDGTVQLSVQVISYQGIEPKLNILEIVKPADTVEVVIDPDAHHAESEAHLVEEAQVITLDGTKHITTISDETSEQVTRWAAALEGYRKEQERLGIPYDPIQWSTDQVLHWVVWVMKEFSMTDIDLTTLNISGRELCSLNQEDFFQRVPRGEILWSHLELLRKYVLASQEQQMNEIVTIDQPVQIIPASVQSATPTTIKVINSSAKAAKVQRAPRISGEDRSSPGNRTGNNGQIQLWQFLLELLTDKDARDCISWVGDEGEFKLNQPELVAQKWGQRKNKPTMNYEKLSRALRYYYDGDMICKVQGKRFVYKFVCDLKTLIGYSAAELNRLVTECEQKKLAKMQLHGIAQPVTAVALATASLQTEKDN
# How it was run: as §1
# ERG = molecular target: T4, ERG (Homo sapiens, UniProt P11308 1-479); settings: protein: recombinant; tags: N-terminal GST; dsDNA, one strand shown
# T4 sequence: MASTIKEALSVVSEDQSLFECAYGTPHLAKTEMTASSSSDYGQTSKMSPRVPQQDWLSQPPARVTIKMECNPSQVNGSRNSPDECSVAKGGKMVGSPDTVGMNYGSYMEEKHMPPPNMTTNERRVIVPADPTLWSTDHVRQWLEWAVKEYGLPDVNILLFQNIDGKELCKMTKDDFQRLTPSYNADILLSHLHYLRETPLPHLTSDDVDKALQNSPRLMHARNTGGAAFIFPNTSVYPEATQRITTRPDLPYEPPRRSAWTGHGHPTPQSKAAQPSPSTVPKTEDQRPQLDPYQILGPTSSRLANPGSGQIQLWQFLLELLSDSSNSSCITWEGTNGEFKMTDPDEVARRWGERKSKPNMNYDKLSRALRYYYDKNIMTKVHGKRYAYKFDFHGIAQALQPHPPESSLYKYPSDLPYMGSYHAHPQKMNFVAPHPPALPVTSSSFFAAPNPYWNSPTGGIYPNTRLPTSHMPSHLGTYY
# How it was run: as §1
# ELF1 = ELF1 (Homo sapiens, UniProt P32519 1-619); settings: protein: recombinant; tags: N-terminal GST; dsDNA, one strand shown
# How it was run: as §1
# EHF = molecular target: T5, EHF (Homo sapiens, UniProt Q9NZC4 1-300); settings: protein: recombinant; tags: N-terminal GST; dsDNA, one strand shown
# T5 sequence: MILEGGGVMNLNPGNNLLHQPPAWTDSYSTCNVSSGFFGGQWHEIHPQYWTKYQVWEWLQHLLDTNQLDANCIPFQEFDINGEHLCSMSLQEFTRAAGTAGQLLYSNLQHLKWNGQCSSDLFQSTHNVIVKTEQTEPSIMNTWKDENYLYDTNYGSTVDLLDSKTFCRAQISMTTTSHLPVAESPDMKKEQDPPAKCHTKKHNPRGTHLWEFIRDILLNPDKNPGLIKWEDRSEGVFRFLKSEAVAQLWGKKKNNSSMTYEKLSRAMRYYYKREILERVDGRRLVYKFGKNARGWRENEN
# How it was run: as §1
# SPI1 = SPI1 (Homo sapiens, UniProt P17947 1-270); settings: protein: recombinant; tags: N-terminal GST; dsDNA, one strand shown
# How it was run: as §1
# SPIB = SPIB (Homo sapiens, UniProt Q01892 1-262); settings: protein: recombinant; tags: N-terminal GST; dsDNA, one strand shown
# How it was run: as §1
# ELK3 = molecular target: T6, ELK3 (Homo sapiens, UniProt P41970 1-407); settings: protein: recombinant; tags: N-terminal GST; dsDNA, one strand shown
# T6 sequence: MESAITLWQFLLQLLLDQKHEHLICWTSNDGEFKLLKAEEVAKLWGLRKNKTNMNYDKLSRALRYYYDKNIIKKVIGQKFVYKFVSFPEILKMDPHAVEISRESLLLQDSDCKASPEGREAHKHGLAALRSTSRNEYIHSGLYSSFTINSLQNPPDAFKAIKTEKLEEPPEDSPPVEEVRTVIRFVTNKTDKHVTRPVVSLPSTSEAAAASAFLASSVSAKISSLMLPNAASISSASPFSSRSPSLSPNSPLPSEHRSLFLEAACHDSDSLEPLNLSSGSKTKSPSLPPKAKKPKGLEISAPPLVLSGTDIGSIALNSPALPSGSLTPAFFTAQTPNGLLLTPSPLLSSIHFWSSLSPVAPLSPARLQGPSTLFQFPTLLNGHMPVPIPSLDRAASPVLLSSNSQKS
# How it was run: as §1
# FEV = molecular target: T7, FEV (Homo sapiens, UniProt Q99581 1-238); settings: protein: recombinant; tags: N-terminal GST; dsDNA, one strand shown
# T7 sequence: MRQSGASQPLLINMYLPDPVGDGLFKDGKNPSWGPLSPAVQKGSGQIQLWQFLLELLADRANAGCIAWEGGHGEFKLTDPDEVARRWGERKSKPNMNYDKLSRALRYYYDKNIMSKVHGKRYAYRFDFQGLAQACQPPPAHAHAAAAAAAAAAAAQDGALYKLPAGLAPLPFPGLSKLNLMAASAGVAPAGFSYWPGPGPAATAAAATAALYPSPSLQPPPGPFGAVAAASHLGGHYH
# How it was run: as §1
# ETV5 = ETV5 (Homo sapiens, UniProt P41161 1-510); settings: protein: recombinant; tags: N-terminal GST; dsDNA, one strand shown
# How it was run: as §1
# HSF1 = HSF1 (Homo sapiens, UniProt Q00613 1-529); settings: protein: recombinant; tags: N-terminal GST; chain copies: 3; dsDNA, one strand shown
# How it was run: as §1
# SPIC = molecular target: T8, SPIC (Homo sapiens, UniProt Q8N5J4 1-248); settings: protein: recombinant; tags: N-terminal GST; dsDNA, one strand shown
# T8 sequence: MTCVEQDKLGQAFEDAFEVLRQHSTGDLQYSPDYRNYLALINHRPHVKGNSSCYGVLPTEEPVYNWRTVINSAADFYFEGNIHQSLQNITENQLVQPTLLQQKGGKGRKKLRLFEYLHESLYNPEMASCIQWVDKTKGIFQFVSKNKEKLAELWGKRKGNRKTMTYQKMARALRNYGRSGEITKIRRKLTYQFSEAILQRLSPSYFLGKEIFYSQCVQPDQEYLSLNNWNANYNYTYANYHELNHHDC
# How it was run: as §1
# ELF4 = ELF4 (Homo sapiens, UniProt Q99607 1-663); settings: protein: recombinant; tags: N-terminal GST; dsDNA, one strand shown
# How it was run: as §1
# ELK4 = molecular target: T9, ELK4 (Homo sapiens, UniProt P28324-2 1-405); settings: protein: recombinant; tags: N-terminal GST; dsDNA, one strand shown
# T9 sequence: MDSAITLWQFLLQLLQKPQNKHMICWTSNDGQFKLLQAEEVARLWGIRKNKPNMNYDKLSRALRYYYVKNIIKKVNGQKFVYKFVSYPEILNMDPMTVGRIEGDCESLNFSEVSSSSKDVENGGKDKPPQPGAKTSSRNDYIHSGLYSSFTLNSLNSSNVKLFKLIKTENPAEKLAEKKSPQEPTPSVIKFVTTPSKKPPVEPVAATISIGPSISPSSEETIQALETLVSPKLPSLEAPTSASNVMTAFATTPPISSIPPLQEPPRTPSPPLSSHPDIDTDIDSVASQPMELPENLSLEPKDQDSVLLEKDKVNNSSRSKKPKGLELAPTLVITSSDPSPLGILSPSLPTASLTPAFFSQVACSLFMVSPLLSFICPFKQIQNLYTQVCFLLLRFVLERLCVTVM
# How it was run: as §1
# ETV2 = molecular target: T10, ETV2 (Homo sapiens, UniProt O00321 1-342); settings: protein: recombinant; tags: N-terminal GST; dsDNA, one strand shown
# T10 sequence: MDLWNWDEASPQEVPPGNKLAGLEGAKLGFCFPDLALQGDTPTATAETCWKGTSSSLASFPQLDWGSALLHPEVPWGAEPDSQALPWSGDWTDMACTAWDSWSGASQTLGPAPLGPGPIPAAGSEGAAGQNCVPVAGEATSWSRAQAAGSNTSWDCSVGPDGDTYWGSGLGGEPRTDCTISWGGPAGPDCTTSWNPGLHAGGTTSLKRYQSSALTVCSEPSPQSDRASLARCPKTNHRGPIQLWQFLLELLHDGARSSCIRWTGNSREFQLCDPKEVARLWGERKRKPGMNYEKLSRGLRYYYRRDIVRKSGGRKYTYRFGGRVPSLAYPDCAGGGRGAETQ
# How it was run: as §1
# ELF3 = molecular target: T11, ELF3 (Homo sapiens, UniProt P78545 1-371); settings: protein: recombinant; tags: N-terminal GST; dsDNA, one strand shown
# T11 sequence: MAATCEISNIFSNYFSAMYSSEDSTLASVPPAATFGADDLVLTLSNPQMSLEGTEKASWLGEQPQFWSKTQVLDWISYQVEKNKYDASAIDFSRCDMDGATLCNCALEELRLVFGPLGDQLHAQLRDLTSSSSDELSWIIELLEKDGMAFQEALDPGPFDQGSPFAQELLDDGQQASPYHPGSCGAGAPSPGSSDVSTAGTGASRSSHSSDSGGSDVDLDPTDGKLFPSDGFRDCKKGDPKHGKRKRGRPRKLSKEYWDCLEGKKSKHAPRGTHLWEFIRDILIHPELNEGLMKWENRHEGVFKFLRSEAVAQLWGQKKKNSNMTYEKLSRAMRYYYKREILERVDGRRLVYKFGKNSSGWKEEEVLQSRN
# How it was run: as §1
# CRX = CRX (Homo sapiens, UniProt O43186 1-299); settings: protein: recombinant; tags: N-terminal GST; dsDNA, one strand shown
# How it was run: as §1
# ETV1 = ETV1 (Homo sapiens, UniProt P50549 1-477); settings: protein: recombinant; tags: N-terminal GST; dsDNA, one strand shown
# How it was run: as §1
# HSF1, sequence (Q00613 whole entry): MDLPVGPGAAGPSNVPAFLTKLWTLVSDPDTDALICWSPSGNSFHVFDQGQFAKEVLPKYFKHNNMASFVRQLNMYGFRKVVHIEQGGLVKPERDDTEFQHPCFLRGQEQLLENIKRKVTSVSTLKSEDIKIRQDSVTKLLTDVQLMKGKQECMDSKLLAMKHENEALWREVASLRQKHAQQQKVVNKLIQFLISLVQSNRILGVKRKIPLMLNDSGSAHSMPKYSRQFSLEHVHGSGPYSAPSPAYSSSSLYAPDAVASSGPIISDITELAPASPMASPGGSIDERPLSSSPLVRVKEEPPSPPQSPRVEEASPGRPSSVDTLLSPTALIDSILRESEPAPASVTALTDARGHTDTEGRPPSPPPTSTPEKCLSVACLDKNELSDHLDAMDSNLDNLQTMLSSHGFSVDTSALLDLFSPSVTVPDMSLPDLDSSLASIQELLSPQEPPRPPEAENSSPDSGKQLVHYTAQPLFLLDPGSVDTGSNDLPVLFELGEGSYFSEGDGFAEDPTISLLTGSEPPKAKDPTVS
# SPIB, sequence (Q01892 whole entry): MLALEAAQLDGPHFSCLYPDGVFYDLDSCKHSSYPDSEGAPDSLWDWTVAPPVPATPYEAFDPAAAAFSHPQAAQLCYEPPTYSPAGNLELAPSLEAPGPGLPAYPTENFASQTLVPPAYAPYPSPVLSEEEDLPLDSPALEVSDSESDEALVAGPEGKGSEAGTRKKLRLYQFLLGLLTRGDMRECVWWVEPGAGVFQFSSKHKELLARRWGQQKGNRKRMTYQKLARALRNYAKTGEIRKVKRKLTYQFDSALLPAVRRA
# CRX, sequence (O43186 whole entry): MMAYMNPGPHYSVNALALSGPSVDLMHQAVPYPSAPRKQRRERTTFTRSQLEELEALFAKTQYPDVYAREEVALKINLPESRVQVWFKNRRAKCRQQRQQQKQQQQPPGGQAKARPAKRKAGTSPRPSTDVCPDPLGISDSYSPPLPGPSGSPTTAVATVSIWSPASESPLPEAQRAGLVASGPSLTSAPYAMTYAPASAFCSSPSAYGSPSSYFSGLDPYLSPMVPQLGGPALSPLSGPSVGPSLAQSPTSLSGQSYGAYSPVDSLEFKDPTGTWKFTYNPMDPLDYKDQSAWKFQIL
# ELF4, sequence (Q99607 whole entry): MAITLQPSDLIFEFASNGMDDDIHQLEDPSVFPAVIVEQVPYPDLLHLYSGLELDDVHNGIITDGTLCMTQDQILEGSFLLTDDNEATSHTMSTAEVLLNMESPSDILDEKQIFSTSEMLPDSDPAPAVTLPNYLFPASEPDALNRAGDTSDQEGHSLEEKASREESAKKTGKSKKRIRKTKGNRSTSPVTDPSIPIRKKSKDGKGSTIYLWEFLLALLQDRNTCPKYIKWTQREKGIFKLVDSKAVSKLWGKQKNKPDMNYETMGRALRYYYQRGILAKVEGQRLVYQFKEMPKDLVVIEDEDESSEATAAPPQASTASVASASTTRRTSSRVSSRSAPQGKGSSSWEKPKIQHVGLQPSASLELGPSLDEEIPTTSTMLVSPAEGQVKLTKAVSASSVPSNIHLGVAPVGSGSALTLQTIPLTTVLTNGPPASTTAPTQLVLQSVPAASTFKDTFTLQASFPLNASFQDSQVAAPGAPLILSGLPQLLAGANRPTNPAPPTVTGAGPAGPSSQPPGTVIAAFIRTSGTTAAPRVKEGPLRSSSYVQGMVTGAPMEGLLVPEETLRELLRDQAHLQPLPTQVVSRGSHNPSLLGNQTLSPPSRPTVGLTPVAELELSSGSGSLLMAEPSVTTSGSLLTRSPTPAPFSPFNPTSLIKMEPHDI
# ELF1, sequence (P32519 whole entry): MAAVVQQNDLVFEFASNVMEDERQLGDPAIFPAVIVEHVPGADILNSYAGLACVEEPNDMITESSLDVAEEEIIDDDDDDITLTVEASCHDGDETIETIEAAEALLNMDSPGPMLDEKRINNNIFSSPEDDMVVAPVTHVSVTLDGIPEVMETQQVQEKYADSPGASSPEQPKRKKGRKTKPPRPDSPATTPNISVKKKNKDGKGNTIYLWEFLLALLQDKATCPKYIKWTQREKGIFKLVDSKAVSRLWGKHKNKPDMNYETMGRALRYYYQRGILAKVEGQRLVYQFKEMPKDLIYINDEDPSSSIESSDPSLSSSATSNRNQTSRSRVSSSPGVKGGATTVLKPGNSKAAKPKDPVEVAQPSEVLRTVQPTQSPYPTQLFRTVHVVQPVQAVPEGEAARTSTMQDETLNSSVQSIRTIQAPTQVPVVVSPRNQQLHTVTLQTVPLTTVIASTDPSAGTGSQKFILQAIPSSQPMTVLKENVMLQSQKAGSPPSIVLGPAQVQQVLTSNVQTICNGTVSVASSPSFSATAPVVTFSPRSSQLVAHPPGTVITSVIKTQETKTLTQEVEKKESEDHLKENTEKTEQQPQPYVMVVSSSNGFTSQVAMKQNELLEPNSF
# ETV5, sequence (P41161 whole entry): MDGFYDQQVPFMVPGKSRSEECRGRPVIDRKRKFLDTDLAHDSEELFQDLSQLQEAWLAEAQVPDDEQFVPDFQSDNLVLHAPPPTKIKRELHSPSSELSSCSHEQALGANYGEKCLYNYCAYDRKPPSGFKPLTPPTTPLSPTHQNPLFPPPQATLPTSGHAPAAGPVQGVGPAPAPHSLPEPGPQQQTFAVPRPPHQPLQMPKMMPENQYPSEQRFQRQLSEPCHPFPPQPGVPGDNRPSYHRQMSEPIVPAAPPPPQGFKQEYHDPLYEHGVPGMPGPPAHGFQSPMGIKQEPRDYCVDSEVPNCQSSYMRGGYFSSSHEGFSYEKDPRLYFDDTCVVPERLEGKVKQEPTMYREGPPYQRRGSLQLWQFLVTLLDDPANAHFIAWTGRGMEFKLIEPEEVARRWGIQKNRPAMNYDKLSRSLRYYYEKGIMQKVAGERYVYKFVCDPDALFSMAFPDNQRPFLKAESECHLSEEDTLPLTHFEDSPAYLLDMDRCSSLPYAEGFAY
# ETV1, sequence (P50549 whole entry): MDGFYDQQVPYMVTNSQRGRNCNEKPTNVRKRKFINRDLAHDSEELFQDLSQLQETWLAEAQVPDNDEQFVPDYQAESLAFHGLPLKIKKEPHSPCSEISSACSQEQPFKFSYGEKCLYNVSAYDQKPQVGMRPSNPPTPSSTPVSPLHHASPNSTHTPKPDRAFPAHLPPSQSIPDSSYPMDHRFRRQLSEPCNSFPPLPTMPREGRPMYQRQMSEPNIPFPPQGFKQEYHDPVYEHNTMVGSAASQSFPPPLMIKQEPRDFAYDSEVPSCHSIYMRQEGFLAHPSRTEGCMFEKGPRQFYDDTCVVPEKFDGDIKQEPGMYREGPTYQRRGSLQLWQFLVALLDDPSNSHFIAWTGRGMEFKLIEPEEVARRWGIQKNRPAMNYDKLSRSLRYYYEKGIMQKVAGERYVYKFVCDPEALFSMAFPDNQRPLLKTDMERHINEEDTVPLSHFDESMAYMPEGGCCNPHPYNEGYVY
sequence,measurement,setting,value
ACAGCT,binding signal,FLI1,"1.15 fold enrichment (6-mer frequency, TF over GST control)"
same,binding signal,ELK1,"1.14 fold enrichment (6-mer frequency, TF over GST control)"
same,binding signal,GABPA,"1.19 fold enrichment (6-mer frequency, TF over GST control)"
same,binding signal,ERG,"1.17 fold enrichment (6-mer frequency, TF over GST control)"
same,binding signal,ELF1,"1.16 fold enrichment (6-mer frequency, TF over GST control)"
same,binding signal,EHF,"1.16 fold enrichment (6-mer frequency, TF over GST control)"
same,binding signal,SPI1,"1.11 fold enrichment (6-mer frequency, TF over GST control)"
same,binding signal,SPIB,"1.2 fold enrichment (6-mer frequency, TF over GST control)"
same,binding signal,ELK3,"1.18 fold enrichment (6-mer frequency, TF over GST control)"
same,binding signal,FEV,"1.07 fold enrichment (6-mer frequency, TF over GST control)"
same,binding signal,ETV5,"1.02 fold enrichment (6-mer frequency, TF over GST control)"
same,binding signal,HSF1,"1.07 fold enrichment (6-mer frequency, TF over GST control)"
same,binding signal,SPIC,"1.11 fold enrichment (6-mer frequency, TF over GST control)"
same,binding signal,ELF4,"1.15 fold enrichment (6-mer frequency, TF over GST control)"
same,binding signal,ELK4,"1.13 fold enrichment (6-mer frequency, TF over GST control)"
same,binding signal,ETV2,"1.16 fold enrichment (6-mer frequency, TF over GST control)"
same,binding signal,ELF3,"1.36 fold enrichment (6-mer frequency, TF over GST control)"
same,binding signal,CRX,"1.18 fold enrichment (6-mer frequency, TF over GST control)"
same,binding signal,ETV1,"1.08 fold enrichment (6-mer frequency, TF over GST control)"
